# Test results published in ChEMBL document CHEMBL3988442, “University of Dundee, Small-Polar-MMV Screening Library” (2021).
# In all, about 66,000 compounds went through this assay and about 960 (1.5%) showed an effect of 50% or more. This is one part of a sample in which strong results are shown more often than they occur.
# System: Trypanosoma brucei
# Assay: Trypanosoma brucei 72 hour study
# Type: functional, organism-based
# Set-up: scale not given: in the data most compounds retested in dose-response had high values
smiles,measurement,setting,value
COc1ccc(CN2CCOCC3(CCN(C4CCOCC4)C3)C2)cc1.O=C(O)C(F)(F)F.O=C(O)C(F)(F)F (stereo not given),Percent Effect,"30 µM, 30.03 µM",20.44%
CN(C[C@@H]1CCC[C@@H]2CN(c3ncccn3)C[C@@H]21)C1CC1.O=C(O)C(F)(F)F,Percent Effect,"30.3 µM, […]",-3.838%
Cc1nc(C)n(CC2CN(CC(=O)Nc3ccncc3)CCO2)n1 (stereo not given),Percent Effect,"30 µM, 30.03 µM",-4.979%
O=C(Nc1cccnc1)C1Cc2nc(-c3ccsc3)sc2N1CC1CC1.O=C(O)C(F)(F)F (stereo not given),Percent Effect,"30.3 µM, […]",60.89%
CCC(=O)N1CCC2(CC1)CC(CC(=O)N(C)C)c1ccc(F)cc12 (stereo not given),Percent Effect,"30.3 µM, […]",-4.762%
CCCC1c2cccn2CCN1C(=O)Cn1cnc2sc(C)cc2c1=O (stereo not given),Percent Effect,"30.3 µM, […]",-9.094%
Cc1cc(-c2cnc(NCc3cccnc3)nc2C(C)(C)C)on1,Percent Effect,"30 µM, 30.03 µM",25.28%
CCCNC(=O)c1nn(CC)cc1NC(=O)c1c(C)nn(C)c1C,Percent Effect,"30.3 µM, […]",45.33%
COc1ccc(Cl)cc1C(C(=O)O)N1CCSCC1 (stereo not given),Percent Effect,"30.3 µM, […]",-71.2%
Cn1cc(CN2CCC3(CCN(c4cnn(C)c4)C3=O)C2)cn1.O=C(O)C(F)(F)F (stereo not given),Percent Effect,"30 µM, 30.03 µM",-6.498%
COCC(=O)N1CCN(Cc2cc(-c3ccncc3)nn2C)CC1,Percent Effect,"30.3 µM, […]",-0.9188%
CC1(C)CC(N(Cc2cccnc2)Cc2cccnc2)CC(C)(C)N1.O=C(O)CC(O)(CC(=O)O)C(=O)O,Percent Effect,"30.3 µM, […]",13.11%
O=C(Nc1cnccn1)[C@@H]1COC[C@H]2CN(C3CCC3)C[C@H]21.O=C(O)C(F)(F)F,Percent Effect,"30 µM, 30.03 µM",-9.316%
CC[C@@H]1N(Cc2ccc(OC)cc2)CCC[C@]12CCC(=O)N2CCOC.O=C(O)C(F)(F)F,Percent Effect,"30.3 µM, […]",-46.04%
Nc1cc(-c2c[nH]nc2C2CCN(C(=O)C3CCCC3)C2)ccn1 (stereo not given),Percent Effect,"30.3 µM, […]",38.23%
Cc1ncc(C(=O)NCCOc2ccccc2F)c(C)n1,Percent Effect,"30 µM, 30.03 µM",-71.35%
O=C(c1cc2cc(I)ccc2[nH]1)N1CCC(Nc2cccnn2)CC1,Percent Effect,"30.3 µM, […]",85.16%
Cl.Cl.Cn1nc(C2CNCCO2)cc1CCOc1ccc(Cl)cc1 (stereo not given),Percent Effect,"30.3 µM, […]",53.46%
CNC(=O)[C@@H]1C[C@H]2CN(Cc3ccc(C)s3)C[C@H]2N1C(C)=O.O=C(O)C(F)(F)F.O=C(O)C(F)(F)F,Percent Effect,"30.3 µM, […]",-19.68%
CCOCc1cnc2n1CCN(C(=O)c1ccoc1C)C2C (stereo not given),Percent Effect,"30.3 µM, […]",-34.9%
Cc1cccc(CN2CCC3(CC2)NC(=O)C[C@H]3c2cnn(C)c2)n1.O=C(O)C(F)(F)F,Percent Effect,"30.3 µM, […]",-5.843%
Cc1ccc(N(C)C2CCN(C(=O)c3ccsc3)CC2)nn1,Percent Effect,"30 µM, 30.03 µM",59.68%
COc1cc([C@@H]2N[C@H](c3nccs3)Cc3ccsc32)cc(OC)c1OC,Percent Effect,"30.3 µM, […]",-6.656%
Cc1nc(CCNC(=O)C(N)c2c(C)n[nH]c2C)sc1C (stereo not given),Percent Effect,"30.3 µM, […]",-1.575%
NC1(C(=O)NCC2CCCN(Cc3ccccc3F)C2)CCCC1 (stereo not given),Percent Effect,"30 µM, 30.03 µM",-11%
Cc1nn(C)c2ncnc(N3CCC(O)(CN4CCCC4)CC3)c12,Percent Effect,"30 µM, 30.03 µM",57.4%
CC1(C)CN(C(CNC2=NCCN2)c2ccc(Cl)cc2)CCO1.I (stereo not given),Percent Effect,"30 µM, 30.03 µM",11.29%
O=C(O)C(F)(F)F.O=C(c1ccc(F)cc1)N1CCC2(CC1)CC(N1CCOCC1)C2,Percent Effect,"30.3 µM, […]",-59.01%
Cc1nccc(NCc2cncc3c2CCN(CC2CCOC2)C3)n1.Cl.Cl (stereo not given),Percent Effect,"30.3 µM, […]",-74.45%
COc1ccc(OCc2sc(C3(O)CCCNCC3)nc2C)cc1.Cl (stereo not given),Percent Effect,"30.3 µM, […]",57.18%
O=C(Cn1ccc2ccccc21)Nc1cc(N2CCOCC2)ncn1,Percent Effect,"30.3 µM, […]",-10.05%
COc1cc(CN2CC(=O)N(c3ccc(C)cc3)CC2C)cc(OC)c1 (stereo not given),Percent Effect,"30 µM, 30.03 µM",-11.31%
CN1CCN(S(=O)(=O)c2cccnc2)c2cnccc21,Percent Effect,"30.3 µM, […]",-3.164%
Cc1nn(-c2ccccc2)c(C)c1CC(=O)NC1CC(=O)N(C)C1 (stereo not given),Percent Effect,"30 µM, 30.03 µM",-14.36%
Cc1ccccc1SC1CCN(C(=O)C2CNC(=O)N2)CC1 (stereo not given),Percent Effect,"30.3 µM, […]",-1.493%
Cc1ccc(C(=O)N2CCCCC2CNC(N)=O)cc1F (stereo not given),Percent Effect,"30.3 µM, […]",53.34%
Cc1cc(C)c2cc(CNCC3CCCO3)c3nn(C)c(=O)n3c2c1 (stereo not given),Percent Effect,"30.3 µM, […]",73.49%
COc1ccc(CN(Cc2c[nH]cn2)CC2CCCO2)c(OC)c1.O=C(O)CC(O)(CC(=O)O)C(=O)O (stereo not given),Percent Effect,"30.3 µM, […]",4.059%
C=Cc1ccc(CN2CCCC3(CNC(=O)c4ccccc4O3)C2)cc1 (stereo not given),Percent Effect,"30.3 µM, […]",79.56%
Cn1cc(-c2csc(N3CCCCCC3)n2)cn1,Percent Effect,"30 µM, 30.03 µM",99.99%
Cc1c[nH]nc1C1CCN(C(=O)Cn2cccn2)C1 (stereo not given),Percent Effect,"30.3 µM, […]",-30.39%
FC(F)(F)c1ccc(-c2c[nH]c([C@@H]3COCCN3)n2)cc1,Percent Effect,"30 µM, 30.03 µM",11.07%
COCCN1CCn2c(CN(C)C(C)C)cnc2C1.O=C(O)C(F)(F)F.O=C(O)C(F)(F)F,Percent Effect,"30.3 µM, […]",0.5782%
CSc1nccc(N2CCCC(c3nccn3C(C)C)C2)n1 (stereo not given),Percent Effect,"30 µM, 30.03 µM",-62.98%
Cc1nnc2ccc(N3CCC(C(=O)Nc4nccs4)CC3)nn12,Percent Effect,"30 µM, 30.03 µM",0.472%
CC(C)(N)C(=O)N1CCC(c2nccnc2Oc2cccc(F)c2)CC1,Percent Effect,"30.3 µM, […]",6.584%
Cc1ccc(-c2nc(CN3C[C@@H](C)NC[C@@H]3C)c(C)o2)s1,Percent Effect,"30.3 µM, […]",11.25%
COCC1c2c(cnn2CC2CC2)CCN1Cc1cccs1.O=C(O)C(F)(F)F.O=C(O)C(F)(F)F (stereo not given),Percent Effect,"30 µM, 30.03 µM",-88.48%
CCN1CCn2c(C)cnc2C12CCN(C(=O)NC)CC2.O=C(O)C(F)(F)F,Percent Effect,"30.3 µM, […]",-20.19%
O=C1CC(N(C(=O)c2csc(-c3ccccc3)n2)C2CC2)C(=O)N1 (stereo not given),Percent Effect,"30 µM, 30.03 µM",9.836%
CO[C@H]1CN(C(C)C)C[C@@H]1NC(=O)Nc1ccc2oc(C)cc2c1,Percent Effect,"30 µM, 30.03 µM",-77.41%
Cc1ccc(C(=O)N2Cc3c(CN4CCCCC4)nn(C)c3C2)o1.O=C(O)C(F)(F)F,Percent Effect,"30 µM, 30.03 µM",0.5997%
CN(Cc1ccco1)Cc1cncc2c1CCN(c1ncccn1)C2.Cl.Cl,Percent Effect,"30 µM, 30.03 µM",54.64%
Cc1cccc(CN2CC3(CCN(Cc4ccoc4)CC3)OCC2=O)n1.O=C(O)C(F)(F)F.O=C(O)C(F)(F)F,Percent Effect,"30.3 µM, […]",-93.34%
O=C(O)c1cc(/C=C/c2ccc3ccccc3c2)ncn1,Percent Effect,"30 µM, 30.03 µM",17.56%
COc1cccc(Nc2nc(C3CCNCC3)c3sc(C)c(C)n23)c1.Cl,Percent Effect,"30.3 µM, […]",63.57%
CCN(Cc1nc2c(cnn2C)c(=O)[nH]1)c1cc(C)cc(C)c1,Percent Effect,10 µM,-28.14%
same,Percent Effect,"30.3 µM, […]",-21.13%
N#Cc1ccc(N2CCCC3(CCN(c4cncnc4)C3=O)C2)nc1.O=C(O)C(F)(F)F (stereo not given),Percent Effect,"30.3 µM, […]",-13.65%
Cl.O=C(Nc1cc(C(F)(F)F)c[nH]c1=O)C1CCCCN1 (stereo not given),Percent Effect,"30 µM, 30.03 µM",4.306%
